FBW7 act – human FBW7 E3 ligase activation, primary screen. 0.13% of 650,000 active. AlphaScreen FBW7–phospho-cyclin E peptide binding, activator screen. normalized activity (activation), % at 26.1 µM; in the data active = normalized activity above about 1.9%;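 note: purified mutant Fbw7 with reduced substrate affinity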
GPR151 ag – activates the human receptor GPR151 | Q8TDV0 | PathHunter beta-arrestin GPR151 cells, luminescence | activation, % at 11.2 µM | 1% of 650,000 active | AID 1508602; in the data active = activation above about 4.9%
Target sequence (Q8TDV0 whole entry, looked up): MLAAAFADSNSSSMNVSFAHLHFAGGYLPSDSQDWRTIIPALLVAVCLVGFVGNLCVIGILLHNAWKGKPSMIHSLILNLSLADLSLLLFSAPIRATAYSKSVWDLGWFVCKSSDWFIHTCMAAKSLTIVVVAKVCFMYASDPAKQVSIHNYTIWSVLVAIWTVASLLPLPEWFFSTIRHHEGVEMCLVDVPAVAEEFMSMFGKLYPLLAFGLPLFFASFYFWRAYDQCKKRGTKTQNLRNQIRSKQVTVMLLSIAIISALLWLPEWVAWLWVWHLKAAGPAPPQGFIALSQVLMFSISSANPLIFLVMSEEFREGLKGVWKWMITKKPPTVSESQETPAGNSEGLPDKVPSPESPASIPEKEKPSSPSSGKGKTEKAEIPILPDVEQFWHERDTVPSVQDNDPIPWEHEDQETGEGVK
MITF inh – human MITF inhibition, primary screen; O75030; AlphaScreen MITF homodimerization, bead proximity signal; inhibition, % at 2.6 µM; 0.91% of 650,000 active; AID 1259374; in the data active = inhibition above about 50%
TEAD-YAP block – TEAD-YAP interaction inhibition; HEK-TIYL cells, TEAD-Gal4/YAP UAS-luciferase luminescence; inhibition, % at 9.12 µM; 1.4% of 640,000 active; AID 1259422; in the data active = inhibition above about 32%
MITF confirm – confirmation of human MITF inhibitors. shares compounds with MITF inh. AlphaScreen MITF homodimerization, biotin/His-MITF beads. inhibition, % at 2.6 µM. 16% of 4,700 active;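 active = inhibition above a cutoff derived from the DMSO control wells, cut at about 28% in these data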;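 note: inhibitors lower the bead chemiluminescence by keeping MITF from dimerizing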
AS interf ctr – AlphaScreen optical interference, counter-screen; LysRS AlphaScreen counterscreen, signal interference, triplicate; AID 1259376; inhibition, % at 2.6 µM; shares compounds with MITF inh; 7.6% of 4,700 active;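 active = inhibition above a cutoff derived from the DMSO control wells, cut at about 30% in these data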
Large screens that a line does not name were inactive (follow-up assays come after a bar, where shown); ! = not confirmed by another sample. Shown are actives, neighbours in structure and some others; about 3.5% of the full set was active somewhere.

CN1CCN(Cc2c(F)cccc2F)CC1	MITF inh 62 | MITF confirm inactive | AS interf ctr inactive
O=C(Cc1cccc2ccccc12)N1CCN(Cc2ccc3c(c2)OCO3)CC1	none
C[C@@H]1O[C@@H](O[C@H]2CC[C@]3(C=O)C4CC[C@]5(C)[C@@H](C6=CC(=O)OC6)CC[C@]5(O)C4CC[C@]3(O)C2)[C@H](O)[C@H](O)[C@H]1O (some centres not stated)	TEAD-YAP block 101
O=C(COC(=O)C(O)(c1ccccc1)c1ccccc1)c1ccc([N+](=O)[O-])cc1	none
COc1ccc2c(c1)[nH]c1c(C)nccc12	TEAD-YAP block 85!
COc1ccc(OC)c(CN2CCN(C(C)C)CC2)c1	MITF inh 72 | MITF confirm inactive | AS interf ctr inactive
C[C@@H]1O[C@@H](O[C@@H]2C=C3CCC4C(CC[C@]5(C)[C@@H](c6ccc(=O)oc6)CC[C@]45O)[C@@]3(C)CC2)[C@H](O)[C@H](O)[C@H]1O (some centres not stated)	GPR151 ag 10 (no result: TEAD-YAP block)
N#Cc1ccc(NC(=O)COC(=O)c2ccc(S(=O)(=O)N3CCCC3)cc2)cc1Cl	none
O=[N+]([O-])c1ccccc1CN1CCN(Cc2ccccc2F)CC1	MITF inh 67 | MITF confirm inactive | AS interf ctr inactive
CSc1ccc(CN2CCN(Cc3ccc(Br)cc3)CC2)cc1	MITF inh 78 | MITF confirm inactive | AS interf ctr inactive
CSc1ccc(CN2CCN(Cc3ccc(Cl)cc3)CC2)cc1	MITF inh 80 | MITF confirm inactive | AS interf ctr inactive
Fc1cccc(CN2CCN(Cc3cccc(F)c3)CC2)c1	MITF inh 68 | MITF confirm inactive | AS interf ctr inactive
CCc1ccc(N2C(=O)CC(=O)NC2=O)cc1	MITF inh 69 | MITF confirm inactive | AS interf ctr inactive
COc1cccc(CN2CCN(Cc3ccc(C)cc3)CC2)c1	MITF inh 77 | MITF confirm inactive | AS interf ctr inactive
Cc1cc(C)cc(-n2c(/C=C/c3ccccc3)nc3ccccc3c2=O)c1	none
COc1ccccc1C(c1c(O)c2ccccc2oc1=O)c1c(O)c2ccccc2oc1=O	none
CC(=O)c1ccc(N2CCN(Cc3cccc(O)c3)CC2)cc1	none
COc1[nH]c2ccccc2c1C=C(C#N)C#N	TEAD-YAP block 71
O=c1cccc2n1CC1CC2CN(C(=S)Nc2ccc(C(F)(F)F)cc2)C1 (configuration not stated)	none
Cc1nn(Cc2ccc(Cl)cc2)c(Cl)c1C=O	none
Oc1ccc(CN2CCN(c3ccc(Cl)cc3)CC2)cc1	none
CN1CCN(Cc2cc(F)ccc2F)CC1	MITF inh 69 | MITF confirm inactive | AS interf ctr inactive
O=C(CN1CCN(C(=O)COc2ccccc2F)CC1)c1ccco1	none
O=C1CCC(=O)N1CN(CCCO[N+](=O)[O-])[N+](=O)[O-]	none
NC(=O)OCCCc1ccccc1	none
CNc1ccccc1C(=O)O	none
O=C1NC(=S)NC(=O)C1=Cc1ccc(OCc2cccc(C(=O)O)c2)cc1	TEAD-YAP block 63
COc1ccc(CN2CCN(Cc3ccccc3C)CC2)cc1Br	MITF inh 83 | MITF confirm inactive | AS interf ctr inactive
CC(C)CN1CCN(Cc2cc(F)ccc2F)CC1CCO (configuration not stated)	none
CC[C@@]1(O)C(=O)OCc2c1cc1n(c2=O)Cc2cc3ccccc3nc2-1	TEAD-YAP block 76
O=C(c1ccc(NCC2CCCO2)c([N+](=O)[O-])c1)N1CC2CC(C1)c1cccc(=O)n1C2 (configuration not stated)	none
Cc1ccc(C2C=C(c3cccnc3)Nc3nnnn32)cc1 (configuration not stated)	none
CCC(C)N1CCN(Cc2ccccc2)CC1 (configuration not stated)	MITF inh 66 | MITF confirm inactive | AS interf ctr inactive
CC(C)CCCn1c(O)c(/C=C2\C=CC=N2)c(=O)[nH]c1=O	none
Cc1ccc(C2=NCC(=O)N(CC(=O)NCc3ccco3)c3sc4c(c32)CCCC4)cc1	none
CCC(C)N1CCN(Cc2ccc(OC)c(OC)c2)CC1 (configuration not stated)	MITF inh 64 | MITF confirm inactive | AS interf ctr inactive
COc1ccc(CN2CCN(Cc3ccc(C)cc3)CC2)cc1	MITF inh 80 | MITF confirm inactive | AS interf ctr inactive
CCN(CC)C(C)C(=O)c1ccccc1 (configuration not stated)	none
CN(C)c1ccc(CN2CCN(c3ccccc3)CC2)cc1	none
Fc1cccc(CN2CCN(c3ccc(Cl)cc3)CC2)c1	none
CCN1CCN(c2ccc(NC(=S)NC(C)=O)cc2Cl)CC1	TEAD-YAP block 43
COc1ccc(O)c(CN2CCN(Cc3ccccc3Cl)CC2)c1	MITF inh 51
COC=C(C(=O)OC)c1ccccc1Oc1cc(Oc2ccccc2C#N)ncn1	none (no result: FBW7 act, MITF inh, TEAD-YAP block)
O=C(c1ccoc1)N1CCC2(CC1)OCc1ccccc1O2	none
Cc1cccc(CC(=O)N2CCN(Cc3nc4ccccc4[nH]3)CC2)c1	MITF inh 55 | MITF confirm inactive | AS interf ctr inactive
C=CCOc1ccc(C2C(C#N)=C(N)Oc3c2c(=O)oc2ccccc32)cc1 (configuration not stated)	none
CN1CCC2(C1)Oc1ccccc1O2	MITF inh 55 | MITF confirm inactive | AS interf ctr inactive
CCc1ccc(CN2CCN(Cc3ccc(Cl)cc3)CC2)cc1	MITF inh 76 | MITF confirm inactive | AS interf ctr inactive
CCCCOc1ccc(CN2CCN(CCO)CC2)cc1	none
COc1ccccc1CN1CCN(Cc2ccc(Cl)cc2)CC1	MITF inh 73 | MITF confirm inactive | AS interf ctr inactive
O=[N+]([O-])c1ccc(N2CCN(Cc3c(F)cccc3F)CC2)cc1	MITF inh 63 | MITF confirm inactive | AS interf ctr inactive
COc1ccc(CN2CCN(Cc3ccccc3)CC2)c(OC)c1	MITF inh 67 | MITF confirm inactive | AS interf ctr inactive
N=C1c2ccccc2CN1c1ccc([N+](=O)[O-])cc1Br	none
Fc1ccc(CNCCc2c[nH]c3ccccc23)cc1F	MITF inh 54 | MITF confirm inactive | AS interf ctr inactive
CCN1CCN(Cc2cc(F)ccc2F)CC1	MITF inh 62 | MITF confirm inactive | AS interf ctr inactive
COc1cccc(N2CCN(Cc3ccccc3[N+](=O)[O-])CC2)c1	none
CN1C2CCC1/C(=C\c1cccnc1)C(=O)/C2=C/c1cccnc1	TEAD-YAP block 53
Cc1ccccc1CN1CCN(C(=O)COc2ccccc2)CC1	MITF inh 60 | MITF confirm inactive | AS interf ctr inactive
CCN1CCN(Cc2ccccc2Br)CC1	none
